# Sa ugtP lethal – growth inhibition of S. aureus ugtP deletion strain. S. aureus RN4220 ugtP deletion, OD600 growth, 16 h. growth inhibition, % (test concentration not listed). hit rate 0.54% among 330,000. AID 1259309; in the data active = growth inhibition above about 68%;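 also: plate controls were untreated wells for no effect and antibiotic for full effect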
# RN4220 kill – S. aureus RN4220 growth inhibition; OD600, 16 h; inhibition, % (no concentration beside the values); hit rate 0.33% among 330,000; AID 1259311; in the data active = inhibition above about 85%;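 also: plate controls were untreated cells for no effect and reference antibiotic for full effect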
# PrPC surface inh – inhibitors of human cell surface prion protein PrPC; inhibition, % at 13.8 µM; AID 720596; hit rate 0.43% among 370,000; TR-FRET read-out; in the data active = inhibition above about 24%; also: 0% = median of the test wells and 100% = reference compound wells
# BJeLR lethal – kills HRASV12-expressing BJeLR cells; BJeLR (HRASV12) viability, CellTiter-Glo ATP luminescence, 48 h; inhibition, % (concentration not given with the values); hit rate 0.17% among 300,000; AID 1554; in the data active = inhibition above about 50%
# * = called active by the depositor; · = not tested or not shown. Rows were chosen to be rich in hits. Some 0.95% of all compounds tested hit in one or more screens of this group.
SMILES,Sa ugtP lethal,RN4220 kill,PrPC surface inh,BJeLR lethal
Cc1cccc(-c2nnc(NC(=O)c3ccc(Cl)cc3)o2)c1,95*,99*,-1,0
COc1ccc(N(C(C)C(=O)NN=Cc2ccc(OCC(C)C)cc2)S(C)(=O)=O)cc1 (configuration not stated),-6,7,·,·
CCCCOc1ccc(CN2CCCCC2)cc1,4,6,2,0
CCOc1ccc(NCc2ccccc2OCc2cccc(F)c2)cc1,92*,-1,2,-8
CCCCCCCC[n+]1cccc2c3ccccc3ccc21,101*,100*,6,34
C#CCOCCOCCOCCNc1nc(N2CCN(C(=O)Cn3cc(CC(C)O)nn3)CC2)nc(N2CCN(C(=O)C(C(C)O)n3cc(CCCCN)nn3)CC2)n1 (configuration not stated),1,3,·,·
Clc1ccc2c(NN=Cc3ccccc3Br)ccnc2c1,99*,98*,·,·
Cc1c(Cl)ccc2c(C(O)CBr)cc(-c3ccccc3)nc12 (configuration not stated),96*,41,0,·
O=C(CSc1nncc2ccccc12)Nc1ccccc1,10,8,10,-2
Cc1nc2ccccn2c1C(=O)NN=Cc1cc(C)n(-c2ccc(Cl)cc2)c1C,9,1,·,·
O=C(O)c1ccc(C=NNC(=O)c2cc3c(ccc4ccccc43)o2)cc1,1,3,·,·
O=C(CN1CCSCC1)NN=Cc1ccc(Cl)cc1,2,-1,·,·
CCc1ccc(OCC(=O)Nc2cccc3c2CCCC3)cc1,99*,25,3,3
CCOc1cc(C=NNC(=O)c2ccncc2)ccc1OS(C)(=O)=O,0,-7,·,·
COc1ccc2nc(C)cc(N/N=C/c3ccc(F)cc3)c2c1,·,·,-8,93*
CC(C)=CCCC1(C)C=Cc2c(c(C)cc3c2[nH]c2cc(O)ccc23)O1 (configuration not stated),101*,90,6,-5
Cc1cc2ccccc2n1CCNC(=O)C(C)C,-7,0,5,4
O=C1CCN(Cc2ccccc2)CCN1C(CO)c1ccccc1 (configuration not stated),-1,8,·,·
C=C1C(=O)O[C@H]2C[C@H]1[C@@H](OC(C)=O)C/C(C)=C/CC/C(C)=C\CC[C@]2(C)O,-5,8,38*,·
O=C(CSCc1ccccc1Br)NN=Cc1ccc(OCC(=O)N2CCCCC2)cc1,-7,2,·,·
S=c1nc(-c2ccccc2)n(CCCN2CCOCC2)c2c1CCCC2,2,2,-2,-13
Cc1ccc(C(=O)NNC(=O)CSc2nnc3c(n2)[nH]c2ccc(C)cc23)cc1,-5,5,·,0
O=C(NN=Cc1c[nH]c2ccccc12)c1cc(-c2ccc(-c3ccccc3)cc2)n[nH]1,28,87*,·,·
O=C(NCC1CCCO1)C(=Cc1ccc(Cl)cc1)NC(=O)c1ccccc1 (configuration not stated),5,7,·,·
COC(=O)C1=C(c2ccc(Cl)c(C(F)(F)F)c2)CC2CCC1N2C(=O)N1CCCC1 (configuration not stated),-3,4,·,·
SMILES,Sa ugtP lethal,RN4220 kill,PrPC surface inh,BJeLR lethal
Cc1ccc(Cl)cc1NC(=O)C1CCCN1S(=O)(=O)c1ccc(-c2ccc(=O)[nH]n2)s1 (configuration not stated),97*,97*,-10,6
O=c1c2c3c(sc2ncn1N=Cc1ccncc1)CCCC3,4,10,·,·
Cn1c(=O)c(C(=O)NNC(=O)c2ccc(Br)cc2)c(O)c2ccccc21,100*,98*,-4,9
CCOc1ccc(/C=C/C(=O)c2c(O)c3ccccc3oc2=O)cc1,92*,-5,1,-9
O=C(C=Cc1ccco1)NC(=S)Nc1cc(C(F)(F)F)ccc1N1CCOCC1,96*,-4,·,·
COc1ccc(C)cc1NS(=O)(=O)c1ccc(NC(=O)CN(c2cc([N+](=O)[O-])ccc2C)S(C)(=O)=O)cc1,-2,-7,-9,109*
CC(=NNC(=O)c1sc(NS(=O)(=O)c2ccccc2)nc1C)c1ccc(F)cc1,-7,4,·,·
CC[C@@H](C)[C@H](CNC)NC[C@@H](Cc1cccc2ccccc12)NCCc1cccc(C(F)(F)F)c1,·,·,-8,13
CCc1cccc(CC)c1NC(=O)C1SC(=Nc2ccccc2C)C(c2nc3ccccc3s2)=C1N (configuration not stated),22,-5,25*,-6
CC(C)C(NC(=O)Nc1ccc(Oc2ccccc2)cc1)C(=O)O (configuration not stated),-9,4,·,·
O=C(Cn1nc2ccccc2n1)NN=Cc1cc([N+](=O)[O-])ccc1O,88*,95*,·,·
O=C(NN=Cc1c[nH]c2ccccc12)c1ccn(Cc2ccc(Cl)cc2)n1,-15,3,·,·
Cc1cc(C)n(N=Cc2cc([N+](=O)[O-])ccc2O)c(=O)c1,76,89*,·,·
CON=CC(NC(=O)c1ccc(C(F)(F)F)cc1)C(=O)OC (configuration not stated),6,7,·,·
O=c1c(Cl)nc2cc(Cl)ccc2n1CCNc1ncc(C(F)(F)F)cc1Cl,96*,33,·,88*
CC12CCC(O)CC1=CCC1C2CCC2(C)C(c3ccn[nH]3)CCC12 (configuration not stated),98*,-1,12,·
O=C(C=Cc1cccc([N+](=O)[O-])c1)c1ccc([N+](=O)[O-])o1,100*,100*,·,·
CCC(C(=O)C(C)C(O)C(C)CCc1ccc(C)c(O)c1C(=O)O)C1O[C@](CC)(C2CC[C@](O)(CC)C(C)O2)CC1C (some centres not stated),90*,99*,·,·
COc1cccc(C(=O)NC(=S)Nc2ccccc2N2CCCC2)c1,91*,-3,3,7
CCCCCCOc1ccc(CN2CCN(C)CC2)cc1,86*,0,7,-9
Cc1nn(C)c(Cl)c1C=NOC(=O)c1ccc(F)cc1,13,4,·,·
CCc1ccc(/C=C2\SC(=S)N(CCC(=O)NCCCN3CCOCC3)C2=O)cc1,5,-2,10,103*
CCOc1cc(/C=C2\CN(C)C/C(=C\c3ccc(O)c(OCC)c3)C2=O)ccc1O,-7,0,-18,61*
C[C@@H]1[C@H](O)[C@@H](C)/C=C/C=C/C=C/C=C/C=C/C=C/C=C/[C@H](OC2O[C@H](C)[C@@H](O)[C@H](N)[C@@H]2O)C[C@@H]2O[C@](O)(C[C@@H](O)C[C@@H](O)[C@H](O)CC[C@@H](O)C[C@@H](O)CC(=O)O[C@H]1C)C[C@H](O)[C@H]2C(=O)O (some centres not stated),·,·,-2,·
CCCc1cc(=O)n2[nH]c(C)c(-c3ccccc3)c2n1,-7,-27,3,0
SMILES,Sa ugtP lethal,RN4220 kill,PrPC surface inh,BJeLR lethal
c1ccc(Nc2nc(-c3ccccn3)cs2)cc1,-8,7,-13,2
O=C(/C=C/c1ccc(F)cc1)NNC(=O)CCN1CCN(Cc2ccccc2)CC1,-3,-4,-12,55*
Cc1ccc2nc(/C(C#N)=C\c3ccc([N+](=O)[O-])o3)[nH]c2c1,99*,99*,-4,18
COc1ccc(C(=O)NN=C(C)c2ccc3c(c2)C2C=CCC2C(c2ccccc2)N3)cc1 (configuration not stated),-15,11,·,·
CC1CC2OC(=O)C(C)C2C(O)[C@]2(C)C(=O)CCC12 (some centres not stated),-10,3,·,·
COc1cccc(C(C)=NN=C(C)c2cccc(OC)c2)c1,5,3,·,·
CC(C)(C)OC(=O)NN=Cc1cc(N=Nc2ccccc2)ccc1O,0,5,·,·
O=C(Nc1ccc(Cl)c(C(F)(F)F)c1)c1ccncc1,2,-6,15,12

# Assay outcomes as filed in PubChem.
